Several values for one entry are separate records, joined by “and”; a condition that tells them apart may be missing. Identical values can stand only once. About 83,000 compounds went through this panel and 20% of them were active in at least one assay; those are over-represented in the sample as a whole.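 The endpoint reported here, percent growth, reads 100 for growth as untreated, 0 for no net growth and -100 for all cells dead.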 Unmarked numbers belong to inactive results. Activity calls are given as the source filed them. How the source made its calls: active means growth percent below 10; inactive means the rest.
system: MDA-MB-468 breast; test: NCI-60 one-dose screen, 48 h (100 = growth as untreated, 0 = no growth, -100 = all killed); details: 10 µM unless noted

SMILES	growth
COc1ccc(-c2cnoc2-c2ccc(OC)cc2O)cc1	1% (active)
CN(Cc1ccccc1)c1nc(Cl)c(C2CC(c3ccc(Cl)cc3)=Cc3[nH][nH]c(=O)c32)s1 (stereo not given)	106%
Cc1ccc(C)n1-c1ccsc1C(=O)NNC(=O)CCl	88%
Nc1ccc(-c2ccc(N)c(Br)c2)cc1Br	19.8%
Clc1ccc2c(c1)-c1ccccc1C1=NCCN12	7.52% (active)
CC(=O)Nc1nc(N)nc(NC(C)=O)c1N=O	118%
CSc1nsc(N)n1	103%
CSc1n(Cc2ccc3ccccc3c2)c(C)c[n+]1Cc1ccc2ccccc2c1	-47.5% (active)
CC1OC(C(=O)N2CCN(CCO)CC2)CC1COC1CCCCC1 (stereo not given)	94.6% [50 µM]
O=C(O[C@@H]1Cc2c(O)cc(O)cc2O[C@@H]1c1cc(O)c(O)c(O)c1)c1cc(O)c2c(c1)OCO2	109%
O=C1C2CC3C(CC2C(=O)[N]1[Sn]([c]1ccccc1)([c]1ccccc1)[c]1ccccc1)C1(Cl)C(Cl)=C(Cl)C3(Cl)C1(Cl)Cl (stereo not given)	-83.1% (active)
CCOC(=O)C(CCCCC(NC(C)=O)(C(=O)OCC)C(=O)OCC)(NC(C)=O)C(=O)OCC	107%
CC(C)C1=C(O)C2=C(C(=O)C1=O)[C@@]1(C)CCCC(C)(C)[C@@H]1CC2	73.1%
CC(=O)Nc1scc[n+]1Cc1ccccc1	103%
O=C(Oc1ccc[nH]c1=O)c1cccc(Cl)c1	89.8%
CCOC(=O)c1sc(NC(=O)CN2CCC(Cc3ccccc3)CC2)nc1C	98.5%
O=c1oc2ccc(Br)cc2c(=O)n1-c1ccc(Cl)cc1F	-1.24% (active)
Cc1ccc(NC(=O)c2ccc(CN3CC[C@H](N(C)C)C3)c(C(F)(F)F)c2)cc1Nc1nccc(-c2cncnc2)n1	-36.5% (active)
Cc1nc(Nc2cccnc2)sc1C(=O)/C=C/c1ccc(Cl)cc1	11.8%
Cc1[nH]n(C(=O)c2ccncc2)c(=O)c1N=Nc1ccc(F)c(Cl)c1	110%
Clc1ccc2[nH]cc(-c3cncn3CCc3ccccc3)c2c1	7.96% (active)
Nc1cccc(Cl)c1N	-21.1% (active)
O=C(O)CN(CCN(CC(=O)O)CC(=O)O)CCN(CC(=O)O)CC(=O)O	22% and 94.6% and 89.3%
O=[N+]([O-])c1c(O)c(CNCCCO)cc(CNCCCO)c1O	108%
CN(C1c2ccccc2Oc2ccccc21)S(=O)(=O)c1cc(Cl)ccc1Cl	18.9%
